Assay results taken from PubChem BioAssay AID1159580 (chemical genetic matrix, 2015).
Among all 5,500 compounds or so, about 2,000 (36%) were called active. Another 18% or so got no clear call; they are omitted. No stated cut-off is given here; in the data, active means normalized growth mostly below about 0.91 (no sharp cut-off); inconclusive means no clear call, values can overlap the other calls; inactive means mostly above about 0.92. This is one part of the list.

Experiment: chemical genetic growth profiling, strain panel (AID 1159580);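 further: tested at 20 µM; growth read once vehicle control cultures reached saturation at 30 °C; 1 = growth at the plate median or of vehicle wells; lower values mean less growth of the strain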
Conditions: S. cerevisiae deletion strains, growth OD

Measured: normalized growth

CC1(C)CC[C@]2(C(=O)O)CC[C@]3(C)C(=CCC4[C@@]5(C)CC[C@H](O)[C@@](C)(CO)C5CC[C@]43C)C2C1 (some centres not stated)
active: locus YKL085W, strain MDH1 (second series), hits give low values 1.16 [resistant] | locus YKL085W, strain MDH1, hits give low values 1.16 [resistant] | locus YLL041C, strain sdh2, hits give low values 1.12 [resistant]
inactive: locus YJL187C, strain SWE1 (second series), hits give low values 1.02 | locus YJL187C, strain SWE1, hits give low values 1.04 | locus YJR043C, strain POL32, hits give low values 1.03 | locus YJR066W, strain TOR1, hits give low values 0.977 | locus YKL160W, strain elf1, hits give low values 1.02 | locus YKL190W, strain CNB1, hits give low values 1.02 | locus YKR001C, strain vps1, hits give low values 0.996 | locus YKR026C, strain gcn3, hits give low values 1.03 | locus YKR091W, strain srl3, hits give low values 1.03 | locus YLL001W, strain dnm1, hits give low values 1.02 | locus YLL026W, hits give low values 1.02 | locus YLR027C, strain aat2, hits give low values 1.02 | locus YLR039C, strain RIC1, hits give low values 1.04 | locus YLR058C, strain SHM2, hits give low values 1.01 | locus YLR102C, strain apc9, hits give low values 0.991 | locus YLR113W, strain HOG1, hits give low values 0.929 | locus YLR221C, strain rsa3, hits give low values 1.02 | locus YLR258W, strain gsy2, hits give low values 1.02 | locus YLR262C, strain YPT6 (second series), hits give low values 1.03 | locus YLR262C, strain YPT6, hits give low values 1.09 | locus YLR268W, strain sec22, hits give low values 1.01 | locus YLR320W, strain mms22, hits give low values 1.03 | locus YLR330W, strain CHS5, hits give low values 0.994 | locus YLR342W, strain FKS1 (second series), hits give low values 1.05 | locus YLR342W, strain FKS1, hits give low values 1.03 | locus YLR357W, strain rsc2, hits give low values 1.01 | locus YLR370C, strain arc18, hits give low values 1.02 | locus YLR371W, strain rom2, hits give low values 0.958 | locus YLR384C, strain iki3, hits give low values 1.01 | locus YLR418C, strain cdc73, hits give low values 1.02 | locus YML016C, strain PPZ1, hits give low values 1.01 | locus YML032C, strain rad52, hits give low values 0.998 | locus YML120C, strain ndi1, hits give low values 1.02 | locus YML124C, strain tub3, hits give low values 0.996 | locus YMR058W, strain fet3, hits give low values 1.03 | locus YMR078C, strain ctf18, hits give low values 0.991 | locus YMR125W, strain sto1, hits give low values 1.03 | locus YMR129W, hits give low values 1.02 | locus YMR205C, strain PFK2, hits give low values 1.03 | locus YMR223W, strain ubp8, hits give low values 1 | locus YMR231W, strain pep5, hits give low values 1.01 | locus YMR307W, strain GAS1, hits give low values 0.931 | locus YNL067W, strain RPL9B, hits give low values 1.04 | locus YNL071W, strain lat1, hits give low values 1.02 | locus YNL128W, strain TEP1, hits give low values 0.996 | locus YNL183C, strain NPR1, hits give low values 0.878 | locus YNL209W, strain ssb2, hits give low values 1.01 | locus YNL233W, strain BNI4, hits give low values 1.03 | locus YNL248C, strain rpa49, hits give low values 1.02 | locus YNL250W, strain rad50, hits give low values 0.991 | locus YNL271C, strain bni1, hits give low values 0.983 | locus YNL298W, strain CLA4, hits give low values 0.992 | locus YNL307C, strain MCK1, hits give low values 1.01 | locus YNL322C, strain KRE1 (second series), hits give low values 1.02 | locus YNR049C, strain mso1, hits give low values 1.02 | locus YNR052C, strain pop2, hits give low values 0.997 | locus YOL012C, strain htz1 0.926 | locus YOL147C, strain pex11, hits give low values 1 | locus YOR001W, strain rrp6, hits give low values 1.01 | locus YOR061W, strain CKA2, hits give low values 0.998 | locus YOR069W, strain VPS5, hits give low values 1.01 | locus YOR070C, strain gyp1, hits give low values 1 | locus YOR080W, strain dia2, hits give low values 1.03 | locus YOR083W, strain WHI5, hits give low values 1.02 | locus YOR106W, strain vam3, hits give low values 1.04 | locus YOR136W, strain idh2, hits give low values 0.999 | locus YOR144C, strain elg1, hits give low values 1 | locus YOR184W, strain ser1, hits give low values 1.01 | locus YOR231W, strain MKK1, hits give low values 1.02 | locus YOR265W, strain rbl2, hits give low values 1.01 | locus YOR270C, strain vph1, hits give low values 1.05 | locus YOR290C, strain snf2, hits give low values 1.03 | locus YOR316C, strain cot1, hits give low values 0.989 | locus YPL051W, strain arl3, hits give low values 1.01 | locus YPL078C, strain atp4, hits give low values 1.02 | locus YPL106C, strain sse1, hits give low values 1.04 | locus YPL240C, strain hsp82, hits give low values 1.02 | locus YPL241C, strain CIN2, hits give low values 0.999 | locus YPL256C, strain CLN2, hits give low values 1.01 | locus YPR119W, strain clb2, hits give low values 0.999 | locus YPR141C, strain kar3, hits give low values 0.986 | locus YPR163C, strain tif3, hits give low values 1 | locus YPR167C, strain met16, hits give low values 0.996 | strain wtn01, hits give low values 0.997
